Data as given in ChEMBL document CHEMBL1961873, “Compounds: GSK PKIS; Assays: Nanosyn kinase panel” (2012).

Columns and labels:
[1] = target: 5'-AMP-activated protein kinase catalytic subunit alpha-2 (Homo sapiens) (UniProt P54646); conditions: at 1 µM
[2] = target: T1, NUAK family SNF1-like kinase 1 (Homo sapiens) (UniProt O60285); conditions: at 0.1 µM
T1 sequence (whole entry): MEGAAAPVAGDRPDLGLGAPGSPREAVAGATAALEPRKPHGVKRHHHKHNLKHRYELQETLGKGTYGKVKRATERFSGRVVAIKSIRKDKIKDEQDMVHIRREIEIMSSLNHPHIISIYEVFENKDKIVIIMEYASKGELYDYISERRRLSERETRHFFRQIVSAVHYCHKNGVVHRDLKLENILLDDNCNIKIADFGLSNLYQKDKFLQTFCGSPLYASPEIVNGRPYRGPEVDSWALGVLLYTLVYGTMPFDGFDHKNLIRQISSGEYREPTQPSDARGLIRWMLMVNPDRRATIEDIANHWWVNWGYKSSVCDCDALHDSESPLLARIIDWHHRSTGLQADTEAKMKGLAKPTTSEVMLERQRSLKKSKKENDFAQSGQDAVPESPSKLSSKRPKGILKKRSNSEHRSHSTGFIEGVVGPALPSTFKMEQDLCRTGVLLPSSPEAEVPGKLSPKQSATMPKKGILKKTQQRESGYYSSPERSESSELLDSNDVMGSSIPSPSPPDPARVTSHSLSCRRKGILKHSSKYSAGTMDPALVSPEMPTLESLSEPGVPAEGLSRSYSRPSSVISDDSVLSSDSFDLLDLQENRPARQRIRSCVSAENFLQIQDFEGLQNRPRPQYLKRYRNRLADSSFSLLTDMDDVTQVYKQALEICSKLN

[3] = target: T1, NUAK family SNF1-like kinase 1 (Homo sapiens); conditions: at 1 µM
[4] = target: T2, Serine/threonine-protein kinase BRSK1 (Homo sapiens) (UniProt Q8TDC3); conditions: at 0.1 µM
T2 sequence (whole entry): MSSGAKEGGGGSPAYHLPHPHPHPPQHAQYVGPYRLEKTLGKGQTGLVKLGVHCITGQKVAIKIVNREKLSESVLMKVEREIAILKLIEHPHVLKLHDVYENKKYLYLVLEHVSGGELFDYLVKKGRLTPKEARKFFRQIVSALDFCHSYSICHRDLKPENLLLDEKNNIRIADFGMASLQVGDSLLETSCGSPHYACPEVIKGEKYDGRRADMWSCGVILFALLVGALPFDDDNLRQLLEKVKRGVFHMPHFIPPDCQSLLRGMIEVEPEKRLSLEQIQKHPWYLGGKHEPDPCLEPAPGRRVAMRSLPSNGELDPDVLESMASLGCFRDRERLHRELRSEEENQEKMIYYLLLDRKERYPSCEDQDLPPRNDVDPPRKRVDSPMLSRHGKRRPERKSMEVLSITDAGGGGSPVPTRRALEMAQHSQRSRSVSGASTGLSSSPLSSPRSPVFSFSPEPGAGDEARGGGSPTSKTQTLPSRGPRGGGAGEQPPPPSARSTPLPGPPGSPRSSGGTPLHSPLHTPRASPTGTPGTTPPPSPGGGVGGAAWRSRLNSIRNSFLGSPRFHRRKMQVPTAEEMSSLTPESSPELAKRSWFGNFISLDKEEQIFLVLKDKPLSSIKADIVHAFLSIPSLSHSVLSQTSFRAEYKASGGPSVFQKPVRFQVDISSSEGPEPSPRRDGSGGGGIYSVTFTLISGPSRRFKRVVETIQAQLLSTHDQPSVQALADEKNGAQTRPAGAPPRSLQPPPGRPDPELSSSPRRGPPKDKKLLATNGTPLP

[5] = target: T2, Serine/threonine-protein kinase BRSK1 (Homo sapiens); conditions: at 1 µM
[6] = target: T3, Serine/threonine-protein kinase BRSK2 (Homo sapiens) (UniProt Q8IWQ3); conditions: at 0.1 µM
T3 sequence (whole entry): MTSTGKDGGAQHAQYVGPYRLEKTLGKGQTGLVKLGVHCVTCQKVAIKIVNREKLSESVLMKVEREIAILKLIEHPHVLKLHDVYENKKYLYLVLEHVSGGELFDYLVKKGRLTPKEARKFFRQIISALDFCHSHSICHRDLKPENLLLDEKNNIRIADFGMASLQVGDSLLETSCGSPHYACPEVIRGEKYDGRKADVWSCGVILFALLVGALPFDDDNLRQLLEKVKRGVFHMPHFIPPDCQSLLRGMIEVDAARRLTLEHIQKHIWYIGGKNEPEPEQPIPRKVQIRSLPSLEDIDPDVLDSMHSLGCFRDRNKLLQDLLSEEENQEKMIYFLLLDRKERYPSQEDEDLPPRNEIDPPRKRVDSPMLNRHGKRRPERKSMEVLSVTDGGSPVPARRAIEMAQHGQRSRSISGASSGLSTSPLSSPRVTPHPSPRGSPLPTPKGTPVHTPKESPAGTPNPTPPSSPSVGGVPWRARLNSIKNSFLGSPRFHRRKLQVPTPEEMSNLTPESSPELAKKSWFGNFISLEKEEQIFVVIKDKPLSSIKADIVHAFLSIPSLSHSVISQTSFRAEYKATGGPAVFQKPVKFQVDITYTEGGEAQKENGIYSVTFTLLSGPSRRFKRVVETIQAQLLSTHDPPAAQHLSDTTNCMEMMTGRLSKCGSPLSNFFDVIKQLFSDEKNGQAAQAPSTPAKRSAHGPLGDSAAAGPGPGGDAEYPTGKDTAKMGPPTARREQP

[7] = target: T3, Serine/threonine-protein kinase BRSK2 (Homo sapiens); conditions: at 1 µM
[8] = target: Calcium/calmodulin-dependent protein kinase type 1D (Homo sapiens) (UniProt Q8IU85); conditions: at 0.1 µM
[9] = target: Calcium/calmodulin-dependent protein kinase type 1D (Homo sapiens) (UniProt Q8IU85); conditions: at 1 µM
[10] = target: Calcium/calmodulin-dependent protein kinase type II subunit alpha (Homo sapiens) (UniProt Q9UQM7); conditions: at 0.1 µM;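 also: reported values are averages (mean inhibition of CAMK2A)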
Sequence of Calcium/calmodulin-dependent protein kinase type II subunit alpha (Homo sapiens) (Q9UQM7 whole entry): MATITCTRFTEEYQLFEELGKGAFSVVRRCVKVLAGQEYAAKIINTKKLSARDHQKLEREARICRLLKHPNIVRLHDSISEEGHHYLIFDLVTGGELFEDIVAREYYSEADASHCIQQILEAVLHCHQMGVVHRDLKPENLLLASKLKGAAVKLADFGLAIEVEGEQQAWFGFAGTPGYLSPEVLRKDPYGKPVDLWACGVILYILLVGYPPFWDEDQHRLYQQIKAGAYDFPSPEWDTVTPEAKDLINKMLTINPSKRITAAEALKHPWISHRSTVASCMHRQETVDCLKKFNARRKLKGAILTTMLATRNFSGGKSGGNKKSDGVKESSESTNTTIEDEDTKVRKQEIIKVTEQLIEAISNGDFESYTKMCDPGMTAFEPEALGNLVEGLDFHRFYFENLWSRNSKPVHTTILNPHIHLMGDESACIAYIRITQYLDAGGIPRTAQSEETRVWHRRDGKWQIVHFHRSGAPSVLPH

Sequence of Calcium/calmodulin-dependent protein kinase type 1D (Homo sapiens) (Q8IU85 whole entry, looked up): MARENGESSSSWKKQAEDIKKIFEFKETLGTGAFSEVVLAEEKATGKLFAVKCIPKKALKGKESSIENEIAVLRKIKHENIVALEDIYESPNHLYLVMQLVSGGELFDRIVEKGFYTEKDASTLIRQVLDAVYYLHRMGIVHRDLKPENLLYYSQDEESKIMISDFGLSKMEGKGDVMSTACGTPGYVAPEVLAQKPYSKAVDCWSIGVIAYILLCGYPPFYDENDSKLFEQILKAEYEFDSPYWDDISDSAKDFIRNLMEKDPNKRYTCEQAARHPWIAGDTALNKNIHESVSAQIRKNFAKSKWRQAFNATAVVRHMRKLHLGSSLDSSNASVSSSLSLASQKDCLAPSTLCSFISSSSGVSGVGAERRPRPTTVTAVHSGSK
Sequence of 5'-AMP-activated protein kinase catalytic subunit alpha-2 (Homo sapiens) (P54646 whole entry, looked up): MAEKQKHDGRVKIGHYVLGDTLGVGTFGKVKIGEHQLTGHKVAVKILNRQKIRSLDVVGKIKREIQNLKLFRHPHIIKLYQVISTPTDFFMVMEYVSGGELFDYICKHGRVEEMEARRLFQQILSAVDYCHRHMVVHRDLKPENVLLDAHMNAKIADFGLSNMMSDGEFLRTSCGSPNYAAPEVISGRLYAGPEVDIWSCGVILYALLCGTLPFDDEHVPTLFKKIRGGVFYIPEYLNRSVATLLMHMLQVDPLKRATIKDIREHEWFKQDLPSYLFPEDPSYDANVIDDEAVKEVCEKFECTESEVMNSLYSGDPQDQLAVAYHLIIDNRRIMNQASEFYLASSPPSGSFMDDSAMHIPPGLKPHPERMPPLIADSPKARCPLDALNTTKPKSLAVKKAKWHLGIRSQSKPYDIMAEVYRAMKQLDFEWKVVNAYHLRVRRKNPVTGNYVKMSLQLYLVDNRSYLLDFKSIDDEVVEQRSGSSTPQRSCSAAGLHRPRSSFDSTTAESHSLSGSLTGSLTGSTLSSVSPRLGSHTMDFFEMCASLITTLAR

Compound	inhibition [1] [%]	inhibition [2] [%]	inhibition [3] [%]	inhibition [4] [%]	inhibition [5] [%]	inhibition [6] [%]	inhibition [7] [%]	inhibition [8] [%]	inhibition [9] [%]	inhibition [10] [%]
COc1ccc(-c2nn3ncccc3c2-c2ccnc(Nc3cccc(C(F)(F)F)c3)n2)cc1	3.96	0.91	-0.63	-0.24	1.65	2.63	2.85	0.46	0.37	2.25
O=C(Nc1ccc(Oc2ccc3[nH]c(NC(=O)c4ccco4)nc3c2)cc1)Nc1cc(C(F)(F)F)ccc1F	3.81	0.89	5.7	0.62	-0.05	-0.37	1.01	0.46	3.08	0.33
CN1CCN(C(=O)c2ccc(NC(=O)Nc3ccc(N(C)c4ccnc(Nc5ccc(CS(C)(=O)=O)cc5)n4)cc3)cc2)CC1	7.01	0.11	44.5	0.56	2.28	0.38	7.68	0.6	2.18	1.63
C[C@@H](Oc1cc(-n2cnc3ccc(OC[C@@H](O)CO)cc32)sc1C(N)=O)c1ccccc1Cl	2.08	6.98	39.1	15.7	55.8	24.2	68.3	-0.01	0.92	-2.71
Nc1nccc(-c2c(-c3ccc(F)cc3)nn3cc(C(F)(F)F)ccc23)n1	0.34	0.16	-3	-0.37	0.47	0.15	-0.77	-1.67	-2.05	0.49
Cc1ccc(Nc2ccnc(Nc3cccc(C(N)=O)c3)n2)cc1O	5.29	7.76	41.1	0.1	6.23	2.24	9.72	1.34	4.12	3.21
COC(=O)c1ccc2c(c1)C(=Cc1cc(Br)c(O)c(Br)c1)C(=O)N2	4.79	-1.29	2.73	3.81	2.04	0.42	5.14	0.26	3.35	2.97
COc1cc2ncnc(Nc3ccc4c(cnn4Cc4ccccc4)c3)c2cc1OC	3.91	-0.12	2.05	1.23	1.11	0.79	4.84	0.22	1.49	0.08
COC(=O)c1cncc(/C=C/c2c(C)cc(O)cc2C)c1	2.21	3.22	8.1	-1.29	7.61	1.09	6.54	-0.5	-0.32	1.91
c1ccc(Cc2nc3ccc(Nc4ncnc5ccccc45)cc3[nH]2)cc1	2.91	4.96	5.29	-0.34	3.16	1.93	5	-0.7	0.04	2.75
COc1cccc(-n2ncc3c(N/N=C/c4ccc(C)cc4)ncnc32)c1	6	6.88	16.2	6.04	9.05	5.73	12.7	0.52	3.47	3.6
N#Cc1c(NC(=O)c2ccccc2F)sc2c1CCCC2	0.55	2.6	3.42	0.36	1.62	1.76	3.8	-0.22	0.3	-2.24
Cc1ccc(NC(=O)CC2CC2)cc1-c1ccc(C(=O)NCC2CC2)cc1	3.66	2.19	3.71	-0.17	0.46	1.82	3.93	0.97	0.89	2.5
CC(C)c1ccc2c(c1)NC(=O)/C2=N/Nc1ccc(S(N)(=O)=O)cc1	0.27	11	41.7	0.3	1.21	-0.18	7.2	-0.63	1.05	-0.9
NC(=O)c1sc(-n2cnc3ccccc32)cc1OCc1ccccc1Br	4.98	7.8	29.1	3.67	8.3	3.06	17.1	0.13	2.21	1.7
Cc1ccc2c(c1)/C(=N/Nc1ccc(S(N)(=O)=O)cc1)C(=O)N2	12.3	21.7	62.2	2.87	9.92	3.09	12.8	2.35	2.43	2.02
Cc1cc(O)cc(C)c1/C=C/c1cncc(C(=O)N(C)C)c1	4.38	1.62	8.58	2.98	8.54	3.48	6.07	-0.81	2.29	3.26

Compound	inhibition [1] [%]	inhibition [2] [%]	inhibition [3] [%]	inhibition [4] [%]	inhibition [5] [%]	inhibition [6] [%]	inhibition [7] [%]	inhibition [8] [%]	inhibition [9] [%]	inhibition [10] [%]
Cc1nc(-c2ccccc2)n2nc(NCCCN3CCOCC3)ncc12	4.91	0.66	20.3	1.1	-0.76	1.22	2.49	1.67	2.49	2.42
Cc1ccc(C(=O)NC2CC2)cc1-c1ccc2[nH]ncc2c1	-3.42	6.51	6.93	1.35	3.03	1.54	5.84	-0.69	0.06	-4.3
CCCN1CCCC(c2ccc(Nc3nc(Nc4cc(F)ccc4C(N)=O)c4cc[nH]c4n3)c(OC)c2)C1 (stereo not given)	10.7	30.2	59.7	2.61	1.82	2.57	2.9	15.8	61.1	11
NS(=O)(=O)c1cccc(Nc2cc(-c3ccc(F)cc3)n[nH]2)c1	10.9	-3.46	12.6	1.36	5.97	3.15	11.2	-0.34	-0.05	2.68
NS(=O)(=O)c1ccc(NC=C2C(=O)Nc3ccc4ncsc4c32)cc1	53.4	69.9	69.8	34.1	60.3	45.2	63.6	2.99	8.72	4.91
N#Cc1cccc(Nc2nccc(-c3cnn4ncccc34)n2)c1	12.5	38.5	73.4	0.94	7.19	2.94	12.1	-0.83	3.54	7.55
O=C1Nc2ccc(-c3cccnc3)cc2C1=Cc1cc(Br)c(O)c(Br)c1	7.03	-0.34	4.71	2.51	4.37	2.22	2.32	1.08	4.01	2.95
CCn1c(-c2nonc2N)nc2ccc(F)cc21	3.56	1.74	2.03	0.43	1.87	1.78	5.06	0.45	-0.34	4.39
COc1cc(Nc2nccc(-c3cnn4ncccc34)n2)cc(OC)c1	17.4	69.1	84.8	1.03	5.11	0.3	6.76	0.86	6.41	3.61
NS(=O)(=O)c1ccc(N/N=C2\C(=O)Nc3ccc(Cl)cc32)cc1	12.9	11	48.9	0.76	8.96	3.16	14.9	0.02	0.47	2.65
Cc1cc(-c2ccccn2)cc(C)c1/C=C/c1cncc(-c2nn[nH]n2)c1	3.78	2.95	6.85	2.2	-0.86	1.67	3.37	0.06	0.67	2.42
Cc1cc(Cl)cc2c1NC(=O)C2=NNc1ccc(S(N)(=O)=O)cc1	1.04	0.35	8.3	-1.42	3.61	1.16	3.77	0.2	-0.6	4.14
Cc1ccc(O)cc1Nc1ccnc2ccc(S(C)(=O)=O)cc12	3.93	2	4.91	0.5	1.8	2.1	5.1	-0.51	0.98	2.94
CN(c1ccc(NC(=O)Nc2ccc(OC(F)(F)F)cc2)cc1)c1ccnc(Nc2cccc(S(N)(=O)=O)c2)n1	2.41	-0.52	10.1	1.53	5.53	1.94	1.96	-0.31	0.2	3.05
[O-][S+]1CCN(Cc2ccc(-c3ccc4ncnc(Nc5ccc(OCc6ccccc6)c(Cl)c5)c4c3)o2)CC1	1.22	-2.45	-2.99	0.95	0.18	1.49	2.79	-0.14	0.11	-0.84
COc1cc2ncn(-c3cc(OCc4ccccc4S(C)(=O)=O)c(C#N)s3)c2cc1OC	31.2	14.5	54.3	37.1	76.3	53.7	82.2	1.23	6.21	6.03
CCS(=O)(=O)c1ccc(OC)c(Nc2nccc(N(C)c3ccc4c(C)n[nH]c4c3)n2)c1	3.91	-0.8	-2.26	0.17	4.69	3.82	4.12	3.64	0.51	2.57
